Data on 9 molecules can be found in PubChem BioAssay (EPA / NIEHS).

Test [1] can be described thus: ATG_M_61_CIS: Attagene CIS-FACTORIAL HepG2 Assay for M61 Transcription Factor (Internal Marker) (AID 2282937; active = hit-call score of the fitted dose curve at least 0.9, where 1 is the maximum; inactive = score below 0.9). The note with it: HepG2 Attagene CIS-FACTORIAL M61 internal marker reporter; actives raise or lower the signal. An outline of the steps:
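Fluorescence from labelled cDNA fragments, separated by capillary electrophoresis, quantifies reporter induction. HepG2 cells bearing transiently transfected cis-promoter MRTUs were incubated with test chemical for 24 h; DMSO defined baseline for gain/loss fitting.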

The nature of test [2]: ATG_GRE_CIS: Attagene CIS-FACTORIAL HepG2 Assay for human Glucocorticoid Response Elements (GRE) (AID 2282947; active = hit-call score of the fitted dose curve at least 0.9, where 1 is the maximum; inactive = score below 0.9). The note with it: HepG2 GRE cis-reporter, Attagene multiplex mRNA; actives raise or lower the signal. In a few lines: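 Assay uses human hepatoma HepG2 cells transfected with cis-promoter reporter units, exposed 24 h. mRNA from reporters detected by RT-PCR plus capillary electrophoresis; DMSO serves as negative control and baseline.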

Test [3] is described as follows: ATG_PPRE_CIS: Attagene CIS-FACTORIAL HepG2 Assay for human Peroxisome Proliferator-activated Response Element (PPRE) (AID 2282958; active = hit-call score of the fitted dose curve at least 0.9, where 1 is the maximum; inactive = score below 0.9). Particulars: HepG2 PPRE cis-element reporter, Attagene transcription factor profiling; actives raise or lower the signal. An outline of the steps: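 Multiplexed reporter transcription units under cis-regulatory promoters were transfected into HepG2 cells to capture endogenous factor activity. A 24 h incubation preceded RNA isolation and fluorescent RT-PCR fragment analysis.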

A short description of test [4]: ATG_RORE_CIS: Attagene CIS-FACTORIAL HepG2 Assay for human RAR-related Orphan Receptor Element (RORE) (AID 2282959; active = hit-call score of the fitted dose curve at least 0.9, where 1 is the maximum; inactive = score below 0.9). Particulars: HepG2 Attagene cis-factorial RORE reporter, mRNA; actives raise or lower the signal. In a few lines: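 Fluorescence intensity of reporter-specific cDNA fragments, separated by capillary electrophoresis, gives the signal. Source: HepG2 liver cells transiently transfected with cis-element reporters and exposed 24 h; DMSO-normalized bidirectional fit.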

A short description of test [5]: ATG_TGFb_CIS: Attagene CIS-FACTORIAL HepG2 Assay for human Transforming Growth Factor (TGF) (AID 2282967; active = hit-call score of the fitted dose curve at least 0.9, where 1 is the maximum; inactive = score below 0.9). Particulars: HepG2 Attagene CIS TGFb reporter, mRNA transcription; actives raise or lower the signal. An outline of the steps: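 After a 24-hour incubation with compound, transfected HepG2 cells were lysed for RNA; reporter cDNA was amplified, fluorescently end-labeled and separated by CE. DMSO served as baseline for bidirectional fits.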

For test [6], the target named is Hepatocyte nuclear factor 4-alpha (Homo sapiens) (UniProt P41235). The test can be described thus: ATG_HNF4a_TRANS: Attagene TRANS-FACTORIAL HepG2 Assay for human Hepatocyte Nuclear Factor 4 alpha (HNF4a) (AID 2282982). Particulars: HepG2 HNF4a transactivation reporter, mRNA readout. In a few lines:
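Transfected HepG2 reporter cells are dosed for 24 h; reporter RNA is reverse-transcribed, amplified, fluorescently labelled and HpaI-digested before CE sizing. Positive-direction fit against DMSO.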

A short description of test [7]: ATG_M_06_TRANS: Attagene TRANS-FACTORIAL HepG2 Assay for M06 Transcription Factor (Internal Marker) (AID 2282983). Particulars: HepG2 Attagene TRANS M06 internal marker reporter. An outline of the steps:
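HepG2 cells transiently transfected with multiplexed GAL4-UAS reporter transcription units; after 24 h compound exposure, reporter mRNA measured by RT-PCR, FAM-labelled primer extension, HpaI digestion and capillary electrophoresis. Gain-of-signal fitted versus DMSO baseline; background control readout.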

Test [8] in a line: ATG_NFI_CIS: Attagene CIS-FACTORIAL HepG2 Assay for human Nuclear Factor I (NFI) (AID 2282989; active = hit-call score of the fitted dose curve at least 0.9, where 1 is the maximum; inactive = score below 0.9). Particulars: HepG2 cis-regulatory reporter, NFI response element transcription; actives raise or lower the signal. An outline of the steps: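 Reporter transcription driven by endogenous transcription factors in HepG2 cells; 24 h treatment. Quantitation by labelled RT-PCR fragments on capillary electrophoresis, gain- or loss-of-signal relative to DMSO.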

Test [9] deals with Retinoic acid receptor RXR-alpha (Homo sapiens) (UniProt P19793). In words: ATG_RXRa_TRANS: Attagene TRANS-FACTORIAL HepG2 Assay for human Retinoid X Receptor alpha (RXRa) (AID 2283012). In a few lines:
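HepG2 cells transiently transfected with multiplexed GAL4-UAS reporter units and chimeric NR-GAL4 fusions, dosed 24 h. Reporter mRNA measured by RT-PCR, FAM labelling, HpaI digestion and capillary electrophoresis; gain-of-signal fitted relative to DMSO baseline.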

Test [10] is described as follows: ATG_EGR_CIS: Attagene CIS-FACTORIAL HepG2 Assay for human Early Growth Response 1 (EGR1) (AID 2282938; active = hit-call score of the fitted dose curve at least 0.9, where 1 is the maximum; inactive = score below 0.9). Particulars: HepG2 Attagene CIS-FACTORIAL EGR reporter mRNA; actives raise or lower the signal. An outline of the steps: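 Cell-based multiplex transcription assay: HepG2 carrying transfected cis-element reporter units, 24 h chemical treatment. Fluorescence from capillary electrophoresis of RT-PCR products gives mRNA levels; fitting is bidirectional relative to DMSO.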

The nature of test [11]: ATG_M_19_TRANS: Attagene TRANS-FACTORIAL HepG2 Assay for M19 Transcription Factor (Internal Marker) (AID 2282974). The note with it: HepG2 Attagene TRANS-FACTORIAL M19 internal marker reporter. In a few lines:
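Measured here: internal-marker reporter transcript from HepG2 cells transfected with MRTUs, harvested at 24 h. cDNA PCR products were 6-FAM labelled by primer extension, cut with HpaI for 2 h at 37 C, and resolved by CE.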

Test [12] concerns the target Nuclear receptor subfamily 1 group I member 2 (Homo sapiens) (UniProt O75469). The test can be described thus: ATG_PXR_TRANS: Attagene TRANS-FACTORIAL HepG2 Assay for human Pregnane X Receptor (PXR) (AID 2283008). An outline of the steps: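 Measures mRNA induction of a GAL4-UAS-driven reporter in human HepG2 cells transiently expressing PXR fused to Gal4, following 24 h treatment. DMSO served as negative control and baseline.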

For test [13], the target named is human Retinoid X Receptor beta (RXRb), RXRB (gene 6257) (UniProt P28702). In words: ATG_RXRb_TRANS: Attagene TRANS-FACTORIAL HepG2 Assay for human Retinoid X Receptor beta (RXRb) (AID 2283013). An outline of the steps: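 HepG2 cells transiently transfected with multiplexed reporter units driven by GAL4-UAS and exogenous chimeric NR-Gal4 proteins; treated 24 h. Reporter mRNA measured by RT-PCR, 6-FAM labelling and capillary electrophoresis; gain-of-signal fitted versus DMSO baseline.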
Sequence of human Retinoid X Receptor beta (RXRb), RXRB (gene 6257) (P28702 whole entry, looked up, the tested form may be a part): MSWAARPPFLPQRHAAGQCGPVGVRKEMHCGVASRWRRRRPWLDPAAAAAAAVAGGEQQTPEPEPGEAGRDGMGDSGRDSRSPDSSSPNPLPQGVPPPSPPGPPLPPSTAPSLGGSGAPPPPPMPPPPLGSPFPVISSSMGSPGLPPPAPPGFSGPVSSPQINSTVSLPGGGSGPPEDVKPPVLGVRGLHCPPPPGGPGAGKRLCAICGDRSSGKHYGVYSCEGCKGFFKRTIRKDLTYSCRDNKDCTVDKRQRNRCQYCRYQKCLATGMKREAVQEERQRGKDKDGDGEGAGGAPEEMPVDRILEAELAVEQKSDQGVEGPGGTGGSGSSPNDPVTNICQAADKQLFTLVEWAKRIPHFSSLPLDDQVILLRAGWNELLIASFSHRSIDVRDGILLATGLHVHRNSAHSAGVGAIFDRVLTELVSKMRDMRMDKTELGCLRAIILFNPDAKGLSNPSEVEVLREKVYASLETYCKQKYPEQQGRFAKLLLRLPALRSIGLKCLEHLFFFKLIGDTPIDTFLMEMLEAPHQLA

The target in test [14] is Cellular tumor antigen p53 (Homo sapiens) (UniProt P04637). In words: TOX21_p53_BLA_p2_ratio: Tox21 HCT-116 p53 Agonism Beta-lactamase Assay, Ratio, Phase 2 (AID 2283592). In a few lines: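 HCT116 cells carrying a p53-responsive beta-lactamase reporter were plated, incubated 5 h at 37C, then dosed with compounds in DMSO (217-fold dilution) for 16 h. CCF4-AM substrate was added for 2 h at room temperature; the 460/530 nm emission ratio gave gain-of-signal activity relative to DMSO.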
Sequence of Cellular tumor antigen p53 (Homo sapiens) (P04637 whole entry, looked up): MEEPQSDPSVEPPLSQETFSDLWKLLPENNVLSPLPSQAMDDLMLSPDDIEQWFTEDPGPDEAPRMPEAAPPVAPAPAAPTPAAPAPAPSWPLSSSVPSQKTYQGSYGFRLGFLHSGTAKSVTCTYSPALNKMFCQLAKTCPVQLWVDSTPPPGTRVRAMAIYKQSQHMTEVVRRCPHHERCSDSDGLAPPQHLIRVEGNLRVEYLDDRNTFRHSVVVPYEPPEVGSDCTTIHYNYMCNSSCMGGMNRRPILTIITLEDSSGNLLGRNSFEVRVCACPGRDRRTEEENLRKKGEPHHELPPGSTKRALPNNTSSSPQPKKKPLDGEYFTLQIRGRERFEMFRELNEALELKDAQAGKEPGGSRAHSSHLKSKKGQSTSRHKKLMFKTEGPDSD

The target is the same in test [15]. In words: TOX21_p53_BLA_p3_ratio: Tox21 HCT-116 p53 Agonism Beta-lactamase Assay, Ratio, Phase 3 (AID 2283596). In a few lines: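 HCT116 p53-bla cells (4000/well) given compound in DMSO (217-fold dilution) after 5 h, incubated 16 h at 37C. CCF4-AM substrate 2 h at room temperature; 460/530 nm emission ratio, gain fitted against DMSO.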
For test [16] the target is unchanged. In words: TOX21_p53_BLA_p5_ratio: Tox21 HCT-116 p53 Agonism Beta-lactamase Assay, Ratio, Phase 5 (AID 2283599). In a few lines: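 Beta-lactamase reporter ratio (blue 460 nm over green 530 nm, 405 nm excitation) after 2 h CCF4-AM loading, in HCT-116 cells exposed 16 h at 37 C to compounds pinned at 217-fold dilution. Increases relative to DMSO baseline scored.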

The nature of test [17]: TOX21_p53_BLA_p5_viability: Viability Assessment in the Tox21 HCT-116 p53 Agonism Beta-lactamase Assay, Phase 5 (AID 2283600). In a few lines: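 Cells were plated at 4000/well, rested 5 h at 37C, then given compounds in DMSO (217-fold dilution) for 16 h at 37C, 5% CO2. Following the CCF4-AM beta-lactamase read, CellTiter-Glo was added and luminescence was read after 30 min at room temperature.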

The target of test [18] is Cellular tumor antigen p53 (Homo sapiens) (UniProt P04637). The test can be described thus: TOX21_p53_BLA_p4_ratio: Tox21 HCT-116 p53 Agonism Beta-lactamase Assay, Ratio, Phase 4 (AID 2283601). In a few lines:
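Signal is the blue/green (460nm/530nm) ratio of cleaved versus uncleaved CCF4-AM substrate, read after 2 h substrate loading. Cells were HCT116 carrying the p53-responsive beta-lactamase reporter, dosed 16 h at 37C, 5% CO2; CellTiter-Glo measured in parallel.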

Test [19] is described as follows: ATG_M_06_CIS: Attagene CIS-FACTORIAL HepG2 Assay for M06 Transcription Factor (Internal Marker) (AID 2282950; active = hit-call score of the fitted dose curve at least 0.9, where 1 is the maximum; inactive = score below 0.9). Particulars: HepG2 Attagene CIS-FACTORIAL M06 internal marker reporter; actives raise or lower the signal. An outline of the steps:
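One of many multiplexed endpoints: HepG2 reporter mRNA after 24 h dosing, detected by RT-PCR and capillary electrophoresis fluorescence; gain or loss of signal analysed against DMSO.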

The target in test [20] is Nuclear respiratory factor 1 (Homo sapiens) (UniProt Q16656). The test can be described thus: ATG_NRF1_CIS: Attagene CIS-FACTORIAL HepG2 Assay for human Nuclear Respiratory Factor 1 (NRF1) Orphan Gene (AID 2282987; active = hit-call score of the fitted dose curve at least 0.9, where 1 is the maximum; inactive = score below 0.9). Particulars: HepG2 NRF1 cis-element reporter, Attagene multiplex; actives raise or lower the signal. An outline of the steps: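 Transcriptional reporter readout, one component of a 52-endpoint multiplexed HepG2 panel. Exposure 24 h; mRNA detected via RT-PCR and fluorescent capillary electrophoresis; fitting in both directions against DMSO.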
Sequence of Nuclear respiratory factor 1 (Homo sapiens) (Q16656 whole entry, looked up): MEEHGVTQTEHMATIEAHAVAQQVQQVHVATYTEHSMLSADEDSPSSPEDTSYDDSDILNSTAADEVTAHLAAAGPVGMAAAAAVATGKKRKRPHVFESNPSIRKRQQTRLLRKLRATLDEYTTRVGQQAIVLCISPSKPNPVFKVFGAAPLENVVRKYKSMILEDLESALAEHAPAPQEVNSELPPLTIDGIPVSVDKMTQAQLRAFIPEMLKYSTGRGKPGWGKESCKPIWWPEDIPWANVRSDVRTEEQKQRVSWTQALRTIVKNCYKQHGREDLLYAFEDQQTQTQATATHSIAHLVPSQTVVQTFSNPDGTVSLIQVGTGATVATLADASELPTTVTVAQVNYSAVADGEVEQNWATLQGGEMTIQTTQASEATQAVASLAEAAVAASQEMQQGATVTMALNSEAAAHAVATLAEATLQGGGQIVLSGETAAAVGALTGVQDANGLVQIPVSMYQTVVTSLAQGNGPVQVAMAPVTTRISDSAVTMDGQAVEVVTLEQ

Each structure is given as a SMILES string. Results filed as inconclusive are left out. Where a structure was tested more than once in an assay, its records may differ in their call. Active and inactive are the calls of the source. Rule for the calls, unless noted: active = hit-call score of the fitted dose curve at least 0.9, where 1 is the maximum; inconclusive = response in the unintended direction; inactive = score below 0.9.

For orientation: AC50 means the concentration giving half of the maximal activity seen.

Sequence of Retinoic acid receptor RXR-alpha (Homo sapiens) (P19793 whole entry, looked up, the tested form may be a part): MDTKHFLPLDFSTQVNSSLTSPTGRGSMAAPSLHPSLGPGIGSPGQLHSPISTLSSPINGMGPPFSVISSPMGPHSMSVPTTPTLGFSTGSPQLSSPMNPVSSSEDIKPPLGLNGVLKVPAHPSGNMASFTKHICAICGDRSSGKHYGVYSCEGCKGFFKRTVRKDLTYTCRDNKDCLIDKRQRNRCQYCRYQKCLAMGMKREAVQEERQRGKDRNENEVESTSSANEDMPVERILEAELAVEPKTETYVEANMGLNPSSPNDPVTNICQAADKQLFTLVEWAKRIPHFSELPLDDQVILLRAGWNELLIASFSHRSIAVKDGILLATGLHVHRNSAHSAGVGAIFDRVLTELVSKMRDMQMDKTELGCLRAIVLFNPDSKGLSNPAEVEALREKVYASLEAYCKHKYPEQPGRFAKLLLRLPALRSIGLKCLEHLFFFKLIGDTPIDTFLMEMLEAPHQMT
Sequence of Nuclear receptor subfamily 1 group I member 2 (Homo sapiens) (O75469 whole entry, looked up, the tested form may be a part): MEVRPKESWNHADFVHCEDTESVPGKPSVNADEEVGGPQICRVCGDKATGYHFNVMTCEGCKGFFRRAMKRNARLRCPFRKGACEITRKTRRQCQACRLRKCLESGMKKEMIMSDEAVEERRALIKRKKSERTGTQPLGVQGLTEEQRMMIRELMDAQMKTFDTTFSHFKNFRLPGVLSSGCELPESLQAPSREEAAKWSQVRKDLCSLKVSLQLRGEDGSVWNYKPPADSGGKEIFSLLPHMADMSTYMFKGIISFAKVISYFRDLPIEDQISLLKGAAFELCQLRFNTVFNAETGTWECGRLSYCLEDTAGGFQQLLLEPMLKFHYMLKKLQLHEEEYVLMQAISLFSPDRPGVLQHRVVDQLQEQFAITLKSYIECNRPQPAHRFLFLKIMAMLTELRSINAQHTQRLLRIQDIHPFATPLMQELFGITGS
Sequence of Hepatocyte nuclear factor 4-alpha (Homo sapiens) (P41235 whole entry, looked up): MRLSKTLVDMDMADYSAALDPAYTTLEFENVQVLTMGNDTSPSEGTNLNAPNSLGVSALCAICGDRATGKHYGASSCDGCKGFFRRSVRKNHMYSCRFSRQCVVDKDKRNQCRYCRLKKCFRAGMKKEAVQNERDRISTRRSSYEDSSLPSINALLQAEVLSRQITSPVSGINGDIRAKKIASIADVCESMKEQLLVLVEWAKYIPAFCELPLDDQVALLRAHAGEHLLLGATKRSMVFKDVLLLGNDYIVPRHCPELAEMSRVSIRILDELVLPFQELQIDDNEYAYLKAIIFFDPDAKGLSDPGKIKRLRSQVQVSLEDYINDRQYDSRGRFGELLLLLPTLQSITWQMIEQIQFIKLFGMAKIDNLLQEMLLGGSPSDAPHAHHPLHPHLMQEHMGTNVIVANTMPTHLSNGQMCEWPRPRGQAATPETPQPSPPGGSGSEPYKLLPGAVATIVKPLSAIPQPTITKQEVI

In the case of `CCOP(O)OCC`, the result in [1], in test [2], in [3], in test [4], in test [5] and in test [6] was inactive. For the same molecule, the result in test [7], in [8] and in [9] was inactive.

As to `CC(=O)c1cc2c(cc1C)C(C)(C)C(C)CC2(C)C` (stereo not drawn), the outcome in test [1], in test [10], in test [3], in test [5], in test [11] and in test [6] was inactive. In addition, the outcome in test [7], in test [14], in test [15], in test [16], in test [17] and in test [18] was inactive. Moreover, the AC50 in test [12] is 3.25 µM (active); in test [9], 22.8 µM (active); in [13], 5.85 µM (active).

In the case of `CC(C)(C)C(=O)CCl`, the outcome in test [1], in test [2], in test [19], in test [3], in test [4] and in [5] was inactive. Further, the result in [11], in [6], in test [20], in [8], in [12] and in [9] was inactive. Moreover, the call in test [13], in [14], in test [15], in test [16] and in test [17] was inactive.

`Cc1ccc(N(SC(F)(Cl)Cl)S(=O)(=O)N(C)C)cc1`: the figures for the AC50 in [3], in test [8] and in test [18] were 11.1 µM (active), 17.3 µM (active) and 44.8 µM (active), respectively. Moreover, the outcome in test [6], in [7], in test [20], in test [12], in test [13] and in test [14] was inactive. Besides, the result in test [15], in test [16] and in [17] was inactive.

With `c1ccc(Nc2ccc3ccccc3c2)cc1`, the outcome in test [1], in test [10], in test [2], in test [19], in test [4] and in test [5] was inactive. Besides, the result in test [11], in [6], in test [7], in test [20], in test [8] and in [9] was inactive. For the same molecule, the outcome in [14], in test [15], in test [16], in test [17] and in test [18] was inactive. The AC50 in [3] was 39.8 µM (active); in test [12], 7.59 µM (active); in test [14] it was 74.9 µM (active); in test [18], 73.5 µM (active).

Regarding `N#CCNCC#N`, the outcome in [1], in test [19], in [3], in [4], in [5] and in test [11] was inactive. Besides, the result in test [7], in [20], in test [9] and in [18] was inactive.

Consider `O=C(NC(=O)c1c(F)cccc1F)Nc1ccc(Oc2ccc(C(F)(F)F)cc2Cl)cc1F`, for which the call in [10], in [19], in test [3], in test [4], in test [5] and in test [11] was inactive. Besides, the molecule was called inactive in test [6], in [20], in test [8], in test [12], in test [9] and in test [13]. For the same molecule, the outcome in test [14], in test [15], in test [16] and in [17] was inactive.

`O=C(O)COc1ccccc1`: the result in [10], in [2], in test [3], in test [5], in test [7] and in test [8] was inactive. The result in test [12], in test [9], in [14], in test [16], in test [17] and in [18] was inactive.

Take `CCOP(=O)(OCC)OCC`: the molecule was called inactive in [1], in test [2], in test [19], in test [3], in [4] and in [5]. Moreover, the molecule was classed as inactive in test [11], in [6], in [12], in [9], in test [13] and in test [14]. In addition, the result in test [15], in test [16], in test [17] and in test [18] was inactive.
